GLP1R inv ag: qHTS of GLP-1 Receptor Inverse Agonists (Inhibition Mode); hit rate 1.6% among 410,000; Potency, µM (highest dose often 38.3 µM), for the others: top-dose activity change, negative = inhibition, hits mostly inhibitors; HEK293 GLP-1R CRE-luciferase, luminescence, 24 h; GLP-1R form is constitutively active; Glucagon-like peptide 1 receptor (Homo sapiens), P43220; AID 624417, 2012; also: potency is read from the fitted curve at half-maximal effect; % is scaled to controls: 0 for no effect and ±100 for the full control effect; nearly all actives have a fitted effect of over 55% in size
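HEK293 cells stably co-expressing a cAMP-responsive luciferase reporter and constitutively active GLP-1R were seeded, incubated 12 h, then exposed to compounds for 24 h at 37 C. Luminescence was read 12 min after detection reagent; inverse agonists lower signal.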
KCNH2 3.1 inh: qHTS for Inhibitors of KCHN2 3.1: Mutant qHTS; Potassium voltage-gated channel subfamily H member 2, brain isoform KCNH2 3.1 (human); U2OS KCNH2 3.1, thallium flux FluxOr; active compounds read low; hit rate 0.95% among 340,000; activity change, % (tested at about 1.8 µM);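 active = maximum activity change below -70%; inconclusive = maximum activity change from -70% to -50%; inactive = maximum activity change above -50%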;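 also: thallium influx rate constant from kinetic fluorescence after stimulation buffer; % is scaled to controls: 0 for no effect and ±100 for the full control effect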
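FluxOr-based Tl+ influx in U2OS cells transduced with KCNH2 3.1 virus; rate constants normalized to DMSO controls.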
hERG WT inh: qHTS for Inhibitors of KCHN2 3.1: Wildtype qHTS. Voltage-gated inwardly rectifying potassium channel KCNH2 (Homo sapiens), Q12809. U2OS, BacMam KCNH2, thallium flux FluxOr; active compounds read low. activity change, % at 1.84 µM. hit rate 0.37% among 340,000. AID 720551, 2013;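 active = maximum activity change below -70%; inconclusive = maximum activity change between -70% and -50%; inactive = maximum activity change above -50%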; also: % is scaled to controls: 0 for no effect and ±100 for the full control effect
Target sequence (Q12809 whole entry, looked up): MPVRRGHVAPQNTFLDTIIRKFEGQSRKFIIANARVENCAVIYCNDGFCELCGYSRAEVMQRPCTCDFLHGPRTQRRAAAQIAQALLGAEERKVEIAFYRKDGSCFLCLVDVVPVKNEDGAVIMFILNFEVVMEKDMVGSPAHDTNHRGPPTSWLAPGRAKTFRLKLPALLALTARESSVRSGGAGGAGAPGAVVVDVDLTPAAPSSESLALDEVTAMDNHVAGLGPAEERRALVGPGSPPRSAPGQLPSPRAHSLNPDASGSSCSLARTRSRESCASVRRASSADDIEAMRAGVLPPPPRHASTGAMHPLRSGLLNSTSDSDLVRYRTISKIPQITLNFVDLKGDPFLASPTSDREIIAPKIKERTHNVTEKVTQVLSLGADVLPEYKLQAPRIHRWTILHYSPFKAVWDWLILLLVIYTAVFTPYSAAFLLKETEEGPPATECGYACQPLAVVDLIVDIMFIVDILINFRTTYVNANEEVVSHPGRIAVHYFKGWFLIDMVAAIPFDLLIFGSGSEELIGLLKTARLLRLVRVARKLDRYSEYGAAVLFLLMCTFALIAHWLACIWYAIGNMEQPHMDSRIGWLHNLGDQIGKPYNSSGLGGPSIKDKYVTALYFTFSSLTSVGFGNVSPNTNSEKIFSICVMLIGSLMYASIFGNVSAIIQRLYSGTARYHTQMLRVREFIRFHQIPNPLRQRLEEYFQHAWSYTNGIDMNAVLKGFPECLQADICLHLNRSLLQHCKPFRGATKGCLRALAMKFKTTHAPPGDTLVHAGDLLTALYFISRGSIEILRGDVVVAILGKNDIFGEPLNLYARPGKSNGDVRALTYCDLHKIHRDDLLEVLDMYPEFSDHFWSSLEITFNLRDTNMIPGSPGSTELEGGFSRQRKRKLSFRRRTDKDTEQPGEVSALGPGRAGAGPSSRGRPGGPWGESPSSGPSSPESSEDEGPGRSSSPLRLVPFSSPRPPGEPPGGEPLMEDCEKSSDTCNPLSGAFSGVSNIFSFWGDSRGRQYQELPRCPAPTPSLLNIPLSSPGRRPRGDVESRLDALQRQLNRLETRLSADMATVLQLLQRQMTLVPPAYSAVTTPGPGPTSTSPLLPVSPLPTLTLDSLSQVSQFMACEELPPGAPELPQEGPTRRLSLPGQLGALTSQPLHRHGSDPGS
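U2OS cells were transduced with wild-type KCNH2 virus (2.03 x 10^8 / mL) for 4 h at room temperature, then cultured overnight at 37 C. Thallium flux was read with FluxOr dye. Rate constants were normalized to DMSO controls.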
HEK293 tox: qHTS of GLP-1 Receptor Inverse Agonists: Cytotox Screen. HEK293 cAMP-luciferase reporter cells, luminescence, 24 h. hit rate 0.13% among 410,000. Potency, µM (series often up to 38.3 µM), for the others: top-dose activity change, negative = inhibition, actives largely listed as inhibitors;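 also: loss of luciferase light is scored as toxicity; potency is read from the fitted curve at half-maximal effect; % is scaled to controls: 0 for no effect and ±100 for the full control effect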
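Step one: seed cells (200 cells/uL, DMEM with 10% Nu serum, 1% pen-strep). Step two: 12-hour incubation at 37 deg C. Step three: pin 23 nL compound, incubate 24 hr. Step four: add luciferase reagent, read luminescence 12 min later.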
GLS inh: qHTS for Inhibitors of Glutaminase (GLS); GLS enzymatic activity, qHTS titration; Potency, µM (top dose mostly 45.5 µM), without a hit: at the top dose activity change, negative = inhibition, hits mostly inhibitors; hit rate 0.21% among 410,000; AID 624170, 2012; also: potency is read from the fitted curve at half-maximal effect; % is scaled to controls: 0 for no effect and ±100 for the full control effect
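Assay buffer: 45 mM KH2PO4 pH 8.2, 0.02% Tween-20. hKGA acts on L-glutamine (1 mM solution added); product glutamate is reported by an oxidase/peroxidase Amplex Red coupling, with fluorescence taken at baseline and 30 min.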
GLP1R ag: qHTS of GLP-1 Receptor Agonists | AID 624172, 2012 | hit rate 0.007% among 380,000 | HEK293 GLP-1R CRE-luciferase, luminescence, 4-6 h; cells express a hypersensitive GLP-1R form | Glucagon-like peptide 1 receptor (Homo sapiens), P43220 | Potency, µM (titrated, usually from 45.6 µM), inactives show top-dose activation, hits mostly activators; also: potency is read from the fitted curve at half-maximal effect; % of control where 0% means no effect
Active calls of the source: *; ? = inconclusive; . = no result shown. The list is not random: actives were taken first. Their share in the collection is about 2.8%. Unless noted, calls follow the shape of the dose curve; as a rule, active = well fitted curve in the direction sought with a large enough effect; inconclusive = small, poorly fitted or top-dose-only effect, or another doubt; inactive = no such curve, though single readings can be large; an effect the other way counts as inactive or inconclusive.

SMILES	GLP1R inv ag	KCNH2 3.1 inh	hERG WT inh	HEK293 tox	GLS inh	GLP1R ag
CCn1nnnc1-c1ccc(OC)c(S(=O)(=O)Nc2ccccc2OC)c1	5%	-2	-78*	2%	5%	12%
CC1(C)Cc2c(cnn2-c2cccc(F)c2)C(NC(=O)c2csnn2)C1 (configuration not stated)	?	?	-74*	-12%	16%	5%
Cc1c(Cl)cccc1NC(=O)N1CCC(CN2CCCC2)CC1	6%	.	.	-4%	7%	.
CCOc1ccc(N(CC(=O)NC2CCCC2)C(=O)CCC(=O)Nc2nccs2)cc1	?	10	5	?	-10%	5%
Cc1cc(C)c2nc(N(CCCN(C)C)C(=O)c3ccc4c(c3)CCCC4)sc2c1	4.5µM*	-16	-4	?	-2%	-10%
CCc1ccc(OC2(C)CCN(Cc3ccc4c(c3)OCCO4)C2)cc1 (configuration not stated)	-27%	.	.	7%	-4%	3%
Cc1cccc(C)c1Nc1nnc(SCc2cn3cccc(C)c3n2)s1	13%	-179*	.	-7%	3%	-1%
CC(=O)Nc1n[nH]c(=S)s1	-29%	-8	0	1%	?	-8%
CCOc1ccc(Nc2nc3c(S(=O)(=O)c4ccc(CC)cc4)nnn3c3ccc(Cl)cc23)cc1	2%	.	.	-1%	-12%	.
CC1CCc2sc3ncn4nc(C(=O)NCc5ccco5)nc4c3c2C1 (configuration not stated)	-3%	-77*	6	18%	4%	-2%
Cc1ccnc(Nc2nc(-c3ccc(O)cc3O)cs2)c1	?	1	-10	-20%	4%	30%
Cc1onc(-c2ccccc2)c1C(=O)NC(=S)NNC(=O)c1ccccc1O	2.8µM*	1	2	?	3%	1%
Cc1ccc(N2C(=O)CC(Sc3ncccc3C(=O)O)C2=O)cc1 (configuration not stated)	1%	15	-5	3%	0%	5%
COc1ccc(-c2nc3c(C#N)c[nH]n3c2NC2CCCCC2)cc1	-26%	.	.	-27%	13µM*	.
Cc1c(N)nc([C@@H](CC(N)=O)NC[C@H](N)C(N)=O)nc1C(=O)N[C@H](C(=O)N[C@@H](C)[C@@H](O)[C@@H](C)C(=O)N[C@H](C(=O)NCCc1nc(-c2nc(C(=O)NCCCN[C@H](C)c3ccccc3)cs2)cs1)[C@H](C)O)[C@@H](O[C@H]1O[C@@H](CO)[C@H](O)[C@@H](O)[C@H]1O[C@H]1O[C@@H](CO)[C@@H](O)[C@H](OC(N)=O)[C@H]1O)c1cnc[nH]1	.	.	.	.	-1%	-5%
Cc1ccc(NC(=O)C2CCN(C(=O)[C@@H]3Cc4ccccc4CN3)CC2)cc1	-8%	-46	-2	-20%	10%	-3%
O=C(CCl)Nc1cccc(S(=O)(=O)NC2=NCCCCC2)c1	?	7	13	11µM*	2%	-4%
O=C(O)CSc1nnc(-c2ccc(O)cc2)o1	11%	.	.	-7%	-20%	-2%
CCCn1c(N)c(C(=O)CN2CCN(S(=O)(=O)c3cccc(Cl)c3)CC2)c(=O)[nH]c1=O	-4%	-73*	?	-6%	0%	-7%
CC12CN3CC(C)(CN(C1)C3c1ccccc1Cl)C2O (configuration not stated)	9%	-8	-2	1%	3%	0%
Cc1ccc(C(=O)c2ccccc2C(=O)OCC(=O)Nc2ccc(SC(F)F)cc2)cc1	8.9µM*	-16	1	7%	-3%	-7%
CCOc1ccc(NC(=O)CN(C)C(=O)CCCOc2ccc(Br)cc2)cc1OCC	10µM*	5	-5	3%	-2%	8%
Nc1nc(N2CCN(C(=O)c3ccco3)CC2)nc2ccc(Br)cc12	?	-89*	.	?	1%	-4%
COc1ccccc1CNC(=O)[C@H](Cc1c[nH]c2ccccc12)NC(=O)[C@@H]1Cc2ccccc2CN1	-9%	1	9	3%	3%	-2%
CCN(CC)c1ccc(C(=O)NN)cc1	-9%	-3	-12	-8%	-19%	8%
SMILES	GLP1R inv ag	KCNH2 3.1 inh	hERG WT inh	HEK293 tox	GLS inh	GLP1R ag
COC(=O)CSc1nnc(Cc2ccccc2)n1-c1ccc(C)cc1	-10%	-98*	-3	-2%	0%	-2%
CCOc1ccc(-c2nonc2NC(=O)c2oc3ccc(Cl)cc3c2C)cc1	-47%	.	.	?	-26%	.
NC(=O)NCC(c1ccccc1)C1CCCCC1 (configuration not stated)	-21%	14	-9	8%	3%	-1%
CC(C)(C)C(=O)Oc1ccc(S(=O)(=O)Nc2ccccc2C(=O)NCC(=O)O)cc1	.	.	.	.	-6%	-1%
O=C1CCCN1CCCNC(=S)Nc1ccc(Nc2ccccc2)cc1	-5%	0	2	0%	18µM*	-1%
Cc1ccc(CN(Cc2ccco2)C(=O)c2cccc(C)c2)cc1	11µM*	.	.	1%	-2%	.
O=C(/C=C/c1ccc(Cl)cc1Cl)Nc1cccc(S(=O)(=O)NC2=NCCCCC2)c1	10µM*	3	2	-15%	5%	9%
O=C(CO/N=C/c1ccc(OC(F)F)cc1)NCc1cccs1	-19%	-80*	-16	-3%	2%	0%
c1ccc(CNc2nc3ccccc3[nH]2)cc1	-10%	1	-9	?	17%	-2%
Clc1cccc(OCCCN2CCCC2)c1Cl	-17%	-12	39	5%	0%	-7%
CCOC(=O)c1ccc(S(=O)(=O)N2CCC(N3CCCCCC3)CC2)cc1	3%	-4	12	-34%	-4%	0%
CC1CCN(CCCNC(=O)c2cc3c(s2)-c2ccccc2OC3)CC1	?	-45	14	-17%	-3%	-1%
COc1ccc(-c2nc3c(C#N)c[nH]n3c2NC2CCCCC2)c(OC)c1	?	.	.	0%	?	.
C=CCOC(=O)C1=C(C)NC(C)=C(C(=O)OCC=C)C1c1ccco1	11µM*	-8	1	7%	11%	-1%
COc1ccccc1NC(=O)CSc1nnc(C2CCCCC2)n1-c1ccccc1	3.2µM*	0	-18	-11%	-4%	14%
COc1cccc(NC(=O)CN(C)S(=O)(=O)/C=C/c2ccccc2)c1	?	1	12	-8%	-3%	10%
